Results taken from PubChem BioAssay (NCI).
About 83,000 compounds went through this panel and 20% of them were active in at least one assay; those are over-represented in the sample as a whole.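 For each line, cells grew in 96-well plates with the test compound present at a single concentration for 48 hours.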 The source made the active and inactive calls. The calls were made as follows: active = growth percent below 10; inactive = the rest.

Assays:
Assay in all cases: NCI-60 one-dose screen, 48 h (100 = growth as untreated, 0 = no growth, -100 = all killed)
NCI-H322M lung = conditions: 10 µM
HOP-62 NSCLC = conditions: 10 µM
NCI-H460 lung = conditions: 10 µM
NCI-H522 lung = conditions: 10 µM
A549/ATCC NSCLC = conditions: 10 µM
DU-145 prostate = conditions: 10 µM
SF-268 CNS = conditions: 10 µM
SF-295 CNS = conditions: 10 µM
SF-539 CNS = conditions: 10 µM
M14 melanoma = conditions: 10 µM
HCT-15 colon = conditions: 10 µM
HT29 colon = conditions: 10 µM
SNB-75 CNS = conditions: 10 µM
SNB-19 CNS = conditions: 10 µM
U251 CNS = conditions: 10 µM
PC-3 prostate = conditions: 10 µM
UACC-62 melanoma = conditions: 10 µM
SK-MEL-28 melanoma = conditions: 10 µM
SK-MEL-2 melanoma = conditions: 10 µM
HL-60(TB) leukemia = conditions: 10 µM unless noted

Measured: growth

CC12OOC(C)(OO1)C2CCC(=O)OCCNc1ccnc2cc(Cl)ccc12 (stereo unspecified)
inactive: NCI-H322M lung 96.6% | HOP-62 NSCLC 96.8% | NCI-H460 lung 45.2% | SF-268 CNS 97% | SF-295 CNS 83% | SF-539 CNS 35.6% | M14 melanoma 14.6% | SNB-75 CNS 90.5% | SNB-19 CNS 97.6% | U251 CNS 105% | PC-3 prostate 53.6% | UACC-62 melanoma 88.1% | SK-MEL-28 melanoma 93% | SK-MEL-2 melanoma 107%
active: NCI-H522 lung -79.2% | A549/ATCC NSCLC 9.38% | DU-145 prostate -53.9% | HCT-15 colon -73.2% | HT29 colon -59.8% | HL-60(TB) leukemia -40.3%

CC12OOC(C)(OO1)C2CCC(=O)NCCCNc1ccnc2cc(Cl)ccc12 (stereo unspecified)
active: NCI-H522 lung -77.8% | DU-145 prostate -74.4% | HCT-15 colon -45.1%
inactive: NCI-H322M lung 97.1% | HOP-62 NSCLC 95.1% | NCI-H460 lung 88.6% | A549/ATCC NSCLC 87.8% | SF-268 CNS 101% | SF-295 CNS 102% | SF-539 CNS 52.9% | M14 melanoma 86% | HT29 colon 35% | SNB-75 CNS 103% | SNB-19 CNS 94.1% | U251 CNS 101% | PC-3 prostate 84.1% | UACC-62 melanoma 87.2% | SK-MEL-28 melanoma 72% | SK-MEL-2 melanoma 100% | HL-60(TB) leukemia 96.6%

C[C@H]1[C@H](OC(=O)CCC(=O)Nc2cnccn2)O[C@@H]2OC3(C)CC[C@H]4[C@H](C)CC[C@@H]1[C@@]24OO3
active: NCI-H522 lung -13.6% | HL-60(TB) leukemia 0.224%
inactive: NCI-H322M lung 77.4% | HOP-62 NSCLC 53.6% | NCI-H460 lung 29.6% | A549/ATCC NSCLC 62.6% | DU-145 prostate 77.7% | SF-268 CNS 56.3% | SF-295 CNS 41.7% | SF-539 CNS 33.2% | M14 melanoma 35.9% | HCT-15 colon 12% | HT29 colon 27.3% | SNB-75 CNS 72.6% | SNB-19 CNS 56.3% | U251 CNS 42.6% | PC-3 prostate 36.6% | UACC-62 melanoma 26.3% | SK-MEL-28 melanoma 39.7% | SK-MEL-2 melanoma 31.2%

CCOP(=O)(OCC)C(NC(C)=O)C(=O)SCCN (stereo unspecified)
inactive: NCI-H322M lung 102% | HOP-62 NSCLC 107% | NCI-H460 lung 121% | NCI-H522 lung 98.7% | A549/ATCC NSCLC 107% | DU-145 prostate 122% | SF-268 CNS 125% | SF-295 CNS 93.2% | SF-539 CNS 97.5% | M14 melanoma 106% | HCT-15 colon 102% | HT29 colon 113% | SNB-75 CNS 99.1% | SNB-19 CNS 96.9% | U251 CNS 106% | PC-3 prostate 116% | UACC-62 melanoma 95.8% | SK-MEL-28 melanoma 108% | SK-MEL-2 melanoma 112% | HL-60(TB) leukemia 99.2%

COc1ccc(/C=C/C(=O)c2nc3ccccc3n2Cc2ccc(Br)cc2)cc1
inactive: NCI-H322M lung 73.9% | HOP-62 NSCLC 92.8% | NCI-H460 lung 57.8% | NCI-H522 lung 76.4% | A549/ATCC NSCLC 74.6% | DU-145 prostate 61.9% | SF-268 CNS 68% | SF-295 CNS 81.9% | SF-539 CNS 78.3% | M14 melanoma 72.5% | HCT-15 colon 38.8% | HT29 colon 64.9% | SNB-75 CNS 66.1% | SNB-19 CNS 74.4% | U251 CNS 50.2% | PC-3 prostate 57.4% | UACC-62 melanoma 65% | SK-MEL-28 melanoma 85.9% | SK-MEL-2 melanoma 88.8% | HL-60(TB) leukemia 41.2%

O=C(/C=C/c1cccc(Br)c1)c1nc2ccccc2n1Cc1ccc(Br)cc1
active: HOP-62 NSCLC -42% | NCI-H460 lung -40.3% | NCI-H522 lung -53.4% | DU-145 prostate 4.37% | SF-295 CNS -19.7% | SF-539 CNS -66% | M14 melanoma -31.7% | HCT-15 colon -78% | HT29 colon -49% | SNB-19 CNS -67% | U251 CNS -83.3% | PC-3 prostate 0.947% | UACC-62 melanoma -82.5% | SK-MEL-28 melanoma -53.4% | SK-MEL-2 melanoma -42.3% | HL-60(TB) leukemia -19.3%
inactive: NCI-H322M lung 51.9% | A549/ATCC NSCLC 28% | SF-268 CNS 26.8% | SNB-75 CNS 59.7%

COc1ccc2cc([C@H](C)C(=O)[Se]CCC#N)ccc2c1
active: NCI-H322M lung -21.6% | HOP-62 NSCLC -81.2% | NCI-H460 lung -27.2% | NCI-H522 lung -95.6% | A549/ATCC NSCLC -64.9% | DU-145 prostate -76.4% | SF-268 CNS -45.8% | SF-295 CNS -70.3% | SF-539 CNS -67.3% | M14 melanoma -63.9% | HCT-15 colon -31.7% | HT29 colon -49.3% | SNB-75 CNS -46.8% | SNB-19 CNS -68.7% | U251 CNS -95.3% | PC-3 prostate -10.1% | UACC-62 melanoma -67.7% | SK-MEL-28 melanoma -37.9% | SK-MEL-2 melanoma -42.1% | HL-60(TB) leukemia -42.5%

COc1ccc(/C=N/N=C(\C)c2ccc3c(c2)Nc2ccccc2S3)cc1O
inactive: HL-60(TB) leukemia 34.2%

COCCOCCOCCOc1ccc(-n2cc(-c3ccc(O[C@H]4O[C@@H]5OC6(C)CC[C@H]7[C@H](C)CC[C@@H]([C@H]4C)[C@@]57OO6)cc3)nn2)cc1
inactive: NCI-H322M lung 86.1% | HOP-62 NSCLC 73.6% | NCI-H460 lung 70.6% | A549/ATCC NSCLC 60.1% | DU-145 prostate 42.6% | SF-268 CNS 59% | SF-295 CNS 40.4% | SF-539 CNS 47.6% | M14 melanoma 32% | HCT-15 colon 12.7% | HT29 colon 48.1% | SNB-75 CNS 66.5% | SNB-19 CNS 64% | U251 CNS 73% | PC-3 prostate 28% | UACC-62 melanoma 37.3% | SK-MEL-28 melanoma 44.6% | SK-MEL-2 melanoma 16.8% | HL-60(TB) leukemia 10.1%
active: NCI-H522 lung -21.3%
